# In PubChem BioAssay (EPA / NIEHS):
# The source made the active and inactive calls. Rule for the calls: active = hit-call score of the fitted dose curve at least 0.9, where 1 is the maximum; inactive = score below 0.9.
# Read-out: Secreted IgG (sIgG), gene 3500
# Assay: BSK_BT_sIgG: BioMAP Diversity Plus: BT Assay for Secreted IgG (sIgG) Biomarker Activity (AID 2284226)
# Settings: primary human B cells with PBMC
# Summary of the method: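 ELISA quantitation of secreted IgG from human B cells co-cultured with PBMC, sampled 24 h post-dosing. Values fitted relative to DMSO vehicle as baseline, positive fitting direction.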
Compound,AC50,outcome
O=C1c2ccccc2C(=O)c2c(O)ccc(O)c21,0.36 µM (active),–
COc1ccc(OC)c(N=Nc2c(O)ccc3ccccc23)c1,9.86 µM (active),–
CCCCN(CCCC)C(=O)N(CCCC)CCCC,14.6 µM (active),–
CN(C)C(=S)SC(=S)N(C)C,0.244 µM (active),–
CN(C)C(=O)Nc1ccc(Oc2ccc(Cl)cc2)cc1,20 µM (active),–
COc1cc(Cl)c(OC)cc1N,–,inactive
O=C1OC[C@H](Cc2cccc(O)c2)[C@H]1Cc1cccc(O)c1,–,inactive
CC(=O)C1(C)CC2=C(CCCC2(C)C)CC1C (stereo unspecified),28.8 µM (active),–
CCN(CC)C(=O)N(CC)CC,–,inactive
CC(=O)Nc1ccc(C(=O)CCl)cc1,2.21 µM (active),–
C1=CC2C3C=CC(C3)C2C1 (stereo unspecified),–,inactive
CC(C=O)Cc1ccc(C(C)(C)C)cc1 (stereo unspecified),–,inactive
Cc1cc(CCC(=O)OCCOCCOCCOC(=O)CCc2cc(C)c(O)c(C(C)(C)C)c2)cc(C(C)(C)C)c1O,–,inactive
CCCCCC(C=O)=Cc1ccccc1,26.9 µM (active),–
Clc1cc(Cl)c(-c2c(Cl)c(Cl)cc(Cl)c2Cl)cc1Cl,–,inactive
c1ccc2cc(Nc3ccc(Nc4ccc5ccccc5c4)cc3)ccc2c1,–,inactive
C=C(C)[C@H]1CC=C(C)C(=O)C1,–,inactive
CC=Cc1ccc(OCC)c(O)c1,12.9 µM (active),–
C=C(C)C(=O)OCC(CC)(COC(=O)C(=C)C)COC(=O)C(=C)C,3.08 µM (active),–
c1ccc(CCc2ccccc2)cc1,–,inactive
CC(C)(C)CC(C)(C)c1ccc(OCCOCC[N+](C)(C)Cc2ccccc2)cc1,1.57 µM (active),–
